According to the supplement of paper PMC6555819:

Assays:
Test in all cases: PBM binding z-score (relative to random genomic background probes); higher = stronger binding; sequences stand for … in GC…GCGATTGACAGCGTAGAATGAAGG
[1] = test system: PPARg:RXRa DBDmut IVT, anti-RXR (DBD mutation: RXRa K156A/R161A, NR concentration 270 nM, RXRa partner concentration 90 nM)
In short: (§1)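 Binding buffer was PBS pH 7.4 with 2% milk, 0.02% Triton X-100, 1 mM DTT, 0.2 mg/mL BSA and 0.4 mg/ml salmon testes DNA. In it, ligand-free nuclear receptor dimers were incubated 1 h on custom Agilent 4×180K protein-binding microarrays carrying double-stranded probes. Antibodies against each partner (one per run) detected binding, and z-scores were calculated against random background probes after regression normalization of scanned fluorescence.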

[2] = test system: PPARg:RXRa IVT, anti-PPARg (NR concentration 270 nM, RXRa partner concentration 90 nM)
In short: as §1

[3] = test system: PPARg DBDmut:RXRa IVT, anti-PPARg (DBD mutation: PPARg1 K132A/R137A, NR concentration 270 nM, RXRa partner concentration 90 nM)
In short: as §1

[4] = test system: PPARg DBDmut IVT, anti-PPARg (DBD mutation: PPARg1 K132A/R137A, NR concentration 270 nM)
In short: as §1

[5] = test system: PPARg homodimer (NR concentration 180 nM)
In short: as §1

[6] = test system: PXR:RXRa (NR concentration 270 nM, RXRa partner concentration 90 nM)
In short: as §1

[7] = test system: PXR homodimer (NR concentration 270 nM)
In short: as §1

[8] = test system: RARa:RXR (NR concentration 270 nM, RXRa partner concentration 90 nM)
In short: as §1

[9] = test system: RARa homodimer (NR concentration 270 nM)
In short: as §1

[10] = test system: RARb:RXRa (NR concentration 270 nM, RXRa partner concentration 90 nM)
In short: as §1

Sequence	PBM binding z-score [1]	PBM binding z-score [2]	PBM binding z-score [3]	PBM binding z-score [4]	PBM binding z-score [5]	PBM binding z-score [6]	PBM binding z-score [7]	PBM binding z-score [8]	PBM binding z-score [9]	PBM binding z-score [10]
TCGAGCAGGCCAGAGGGTCACTCAAGAGGTACGG	-0.0196	0.342	-0.384	-1.69	0.386	1.76	-0.594	2.13	-0.84	2.19
TAGCCTAGGTAATTCAGGGGCCAGTATAGAAAGC	-0.0164	0.234	0.0188	-0.116	-0.334	-0.507	-0.545	-0.256	-0.299	0.0227
GCTAATAGTTGAAAGGGCAACCGAATGATTCTCG	0.302	1.27	-0.057	-0.27	0.836	0.859	-0.00303	1.61	0.745	2.21
GCTGCTAGGTCTACTGATGGTCAGCTAAAGCTCG	0.214	-0.311	-1.02	-1.38	-1.15	-0.901	-1.2	-0.701	-0.754	-0.132
ACAGACAGGTGATGAAGGTAACTCGGGCTATCAT	0.382	0.0218	-0.282	-0.148	0.503	-0.0935	0.344	0.209	0.291	0.263
AGTCAAAGTTCATCTAGGTACCGTAAGATATGCT	0.148	2.85	2.26	1.1	3.06	5.28	5.43	3.85	1.42	4.81
ATCTCTAGGTAAAGACAGTTCAGTGAATGCAAAT	2.12	1.73	0.488	0.666	0.86	1.61	1	0.704	1.05	0.625
ACTATTAGTTGATACGAGGGCAACCGATAGGTTG	0.641	1.17	1.01	1.4	0.764	1.34	0.799	0.922	0.828	1.28
TCTTGTGGATCAAAGGTTAAGAAAGCCGAAGCCT	1.84	3.48	0.81	-0.181	1.3	1.98	-0.205	2.8	0.693	1.82
ACTATTAGTCGAGACGAGGGCAACCGATAGGTTG	-0.021	0.553	0.32	-0.276	0.0526	0.376	0.101	0.238	-0.112	0.812
TCTGCTAGGTTAACGATGGTCAGCTAATCTGCTA	2.11	1.89	-0.412	-0.772	-1.29	-0.232	-0.501	0.0866	-0.99	1.15
